Drawing on PubChem BioAssay (EPA / NIEHS), this text covers AC50 and outcome for 38 molecules.

Records with an inconclusive call do not appear. The source holds several records for some structures; these can differ, active in one and inactive in another. Activity calls are given as the source filed them. The calls were made as follows: active = hit-call score of the fitted dose curve at least 0.9, where 1 is the maximum; inconclusive = response in the unintended direction; inactive = score below 0.9.

This experiment is described as follows: TOX21_p53_BLA_p4_viability: Viability Assessment in the Tox21 HCT-116 p53 Agonism Beta-lactamase Assay, Phase 4 (AID 2283597).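 Also: hits lower the luminescence signal meaning cytotoxicity.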 From the text: TOX21_p53_BLA_p4 is a cell-based, single-readout assay that uses HCT116, a human intestinal cell line, […] in a 1536-well plate.TOX21_p53_BLA_p4_viability is an assay readout measuring cellular ATP content and detected with CellTiter-Glo Luciferase-coupled ATP quantitation.TOX21_p53_BLA_p4_viability used a type of viability reporter where loss-of-signal activity can be used to understand changes in the cell viability. Furthermore, this assay endpoint can be referred to as a secondary readout, because this assay has produced multiple assay endpoints where this one serves a viability function. To generalize the intended target to other relatable targets, this assay endpoint is annotated to the cell cycle intended target family, where the subfamily is cytotoxicity.
Thawing Method: Place 14 mL of pre-warmed thaw medium into a 15 mL of conical tub. Remove the vial of cells to be thawed from liquid nitrogen and thaw rapidly by placing at 37C in a water bath with gentle agitation for 1-2 minutes. Decontaminate the vial by wiping with 70% ethanol before opening in a biological safety cabinet. Transfer the vial contents drop-wise into 14 mL of thaw medium in a sterile 15-mL conical tub. Centrifuge cells at 900 rpm for 4 minutes and resuspend in thaw medium. Transfer contents to the T75 tissue culture flask containing Thaw Medium and place flask in a humidified 37C/5% CO2 incubator. Switch to growth medium at first passage.Propagation Method: Aspirate medium, rinse once in DPBS, add 0.25% Trypsin/EDTA and swirl to coat the cell evenly. Add an equal volume of Growth Medium to inactivate Trypsin after 2-3 minutes incubation at 37C. Centrifuge cells at 900 rpm for 4 minutes and resuspend in growth medium. Cell should be passage or fed at least twice a week.Assay Protocol: Harvest cells from culture in growth medium and resuspend in assay medium. 2.2 Dispense 4000 cells/5 uL/well into 1536-well black/clear bottom plates using a Multidrop dispenser. After the cells were incubated at 37C for 5 hours, 23 nL of compounds dissolved in DMSO were transferred to the assay plate by a PinTool resulting in a 217-fold dilution. Incubate the plates for 16 hours at 37C, 5% CO2. Add 1 uL of 6X LiveBLAzer FRET B/G (CCF4-AM) Substrate Mixture to each well using a BioRAPTR dispenser and incubate the plates at room temperature for 2 hours. Measure fluorescence intensity at 460 and 530 nm emission and 405 nm excitation by an Envision detector. Data is expressed as the ratio of 460nm/530nm emissions. Add 4 uL of Cell-titer Glo to each well using BioRAPTR and incubate the plates at room temperature for […]. For cell viability readout that measures cytotoxicity, 4 ul/well of CellTiter-Glo reagent was added into the assay plates using a Flying Reagent Dispenser. After 30 min incubation at room temperature, the luminescence intensity in the plates was measured using a ViewLux plate reader.
For orientation: AC50 means the midpoint of the concentration-response curve, whichever way the signal moves. On to `[F][Sn]([c]1ccccc1)([c]1ccccc1)[c]1ccccc1`, for which the AC50 was 3.96 µM (active).

With `CCCCCCCCCCCCCCC(Br)C(=O)O` (stereo not given), the molecule was called inactive.

In the case of `CC(C)[C@H](C(=O)OC(C#N)c1cccc(Oc2ccccc2)c1)c1ccc(OC(F)F)cc1` (stereo not given in full), the result was inactive.

For the molecule `CC(C)(c1ccccc1)c1cc(-n2nc3ccccc3n2)c(O)c(C(C)(C)c2ccccc2)c1`, the call was inactive.

Consider `C=CC(=O)[O][Sn]([CH2]CCC)([CH2]CCC)[CH2]CCC`, for which the AC50 was 1.56 µM (active).

As to `O=C(NC(=O)c1c(F)cccc1F)Nc1cc(Cl)c(OC(F)(F)C(F)C(F)(F)F)cc1Cl` (stereo not given), the call was inactive.

Take `O=C(CBr)c1ccc(O)cc1`: the call was inactive.

Take `Cc1cc(C(F)(C(F)(F)F)C(F)(F)F)ccc1NC(=O)c1cccc(I)c1C(=O)NC(C)(C)CS(C)(=O)=O`: the call was inactive.

Regarding `O=[N+]([O-])c1c2ccccc2cc2ccccc12`, the molecule was classed as inactive.

As for `O=c1oc2ccccc2c(O)c1C(CC(O)c1ccc(-c2ccc(Br)cc2)cc1)c1ccccc1` (stereo not given), the molecule was called inactive and the AC50 was 10.4 µM (active).

On to `Cc1cccc(N=Nc2ccc(N(C)C)cc2)c1`, for which the call was inactive.

On to `CCNc1nc(NCC)nc(SC)n1`, for which the call was inactive.

On to `Cc1cc(SCc2sc(-c3ccc(C(F)(F)F)c(F)c3)nc2C)ccc1OCC(=O)O`, for which the AC50 is 11.9 µM (active).

Turning to `CCOP(=O)(OCC)OC(=CCl)c1ccc(Cl)cc1Cl`, the molecule was called inactive.

On to `CNC(=O)O/N=C/C(C)(C)S(C)(=O)=O`, for which the molecule was classed as inactive.

As for `CCN(CC)C(=O)C(Cl)=C(C)OP(=O)(OC)OC`, the molecule was classed as inactive.

As to `CN(C)[C@@H]1C(=O)C(C(N)=O)=C(O)[C@@]2(O)C(=O)C3=C(O)c4c(O)ccc(Cl)c4[C@@](C)(O)[C@H]3C[C@@H]12`, the molecule was classed as inactive.

As to `O=C(CCl)Nc1ccccc1`, the molecule was called inactive.

As for `O=C(NC(=O)c1c(F)cccc1F)Nc1cc(Cl)c(Oc2ncc(C(F)(F)F)cc2Cl)c(Cl)c1`, the concentration at half-maximal activity (AC50) was 4.06 µM (active).

Consider `CCCCCCCCCCCCN(C)C`, for which the molecule was called inactive.

In the case of `O=NN1CCCCCCC1`, the molecule was classed as inactive.

Regarding `O=C(CCl)NCO`, the outcome was inactive.

Turning to `Cc1cc(Cl)ccc1O`, the molecule was called inactive.

In the case of `O=S1OC[C@@H]2[C@H](CO1)[C@]1(Cl)C(Cl)=C(Cl)[C@@]2(Cl)C1(Cl)Cl` (stereo not given in full), the AC50 was 83.6 µM (active).

As to `CC(C)(C)c1cc([N+](=O)[O-])cc(C(C)(C)C)c1O`, the half-maximal activity concentration (AC50) is 46.1 µM (active).

Consider `c1ccc2c(c1)Oc1ccccc1O2`, for which the molecule was called inactive.

As to `Clc1cnc(Oc2ccc(Oc3ncc(Cl)cc3Cl)cc2)c(Cl)c1`, the molecule was classed as inactive.

For the molecule `C#CCOC(=O)/C=C(C)/C=C/CC(C)CCCC(C)C` (stereo not given), the call was inactive.

`CCOP(=S)(OCC)O/N=C(\C#N)c1ccccc1`: the molecule was called inactive.

With `Cc1cc(Cl)ccc1OC(C)C(=O)O` (stereo not given), the outcome was inactive.

In the case of `OC(c1ccc(Cl)cc1)(c1ccc(Cl)cc1)c1cccnc1`, the AC50 was 60.5 µM (active).

Regarding `O=[N+]([O-])c1ccc(Nc2ccccc2)cc1`, the outcome was inactive and the AC50 is 82.4 µM (active).

As for `Cc1cccc(C)c1NC(=O)CN1CCCC1=O`, the molecule was classed as inactive.

For the molecule `CCOP(=S)(OCC)OP(=S)(OCC)OCC`, the molecule was classed as inactive.

On to `CCOc1ccc(N)cc1`, for which the molecule was classed as inactive.

Take `O=C1C[C@@H]2OCC=C3CN4CC[C@]56c7ccccc7N1[C@H]5[C@H]2[C@H]3C[C@H]46`: the outcome was inactive.

`N#Cc1ccc(Cl)cc1`: the outcome was inactive.

Turning to `CCOc1cc(C=O)ccc1O`, the molecule was classed as inactive.
